Screening data from PubChem.
In the library only some 8% were active in any assay of this set; here they are far more common.
HT1080 IDH1KD tx: qHTS for induction of synthetic lethality in tumor cells producing 2HG: qHTS for the HT-1080-IDH1KD cell line | HT-1080 IDH1 knockdown viability, ATP luminescence, 48 h | Potency, µM (series often up to 46.1 µM), hits mostly cytotoxic | 2% of 360,000 active
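Viability of IDH1-knockdown HT-1080 fibrosarcoma cells was assessed by CellTiter-Glo after 48 h at 37 °C with titrated compound; concentration-effect curves were classified by fit quality and response size.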
MCF10A rerep: A quantitative high throughput screen for small molecules that induce DNA re-replication in MCF 10a normal breast cells; AID 624296, 2012; Potency, µM (doses to about 46.1 µM), usual class: activators; MCF 10A DNA re-replication, Hoechst nuclear intensity, 48 h; 2.9% of 350,000 active; further: nearly all actives have a fitted effect of over 50% in size
HT1080NT lethal: qHTS for induction of synthetic lethality in tumor cells producing 2HG: qHTS for the HT-1080-NT fibrosarcoma cell line; HT-1080-NT fibrosarcoma viability, CellTiter-Glo ATP luminescence, 48 h; Potency, µM (series often up to 46.1 µM), most hits filed as cytotoxic; 1.6% of 360,000 active;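 further: NT is the 2HG producing partner of a matched IDH1 knockdown line; nearly all actives have a fitted effect of over 55% in size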
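Fibrosarcoma NT cells, 750 per well in 5% FBS RPMI, were exposed to compound for 48 hours. Viability: CellTiter-Glo luminescence.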
KB-3-1 tox: qHTS assay for MDR1-selective chemotherapeutics: Primary screen using the parental adenocarcinoma cell KB-3-1. KB-3-1 viability, CellTiter-Glo ATP luminescence, 72 h. 1.4% of 400,000 active. AID 1347075, 2019. Potency, µM (highest dose often 46.1 µM), usual class: cytotoxic; further: nearly all actives have a fitted effect of over 60% in size
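KB-3-1 cells, DMEM (no phenol red) + 10% FBS; compound by pin transfer, 72 h, 37 °C. Readout: CellTiter-Glo luminescence after 10 min. Data normalized, curve-fitted.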
SW480 rerep: A quantitative high throughput screen for small molecules that induce DNA re-replication in SW480 colon adenocarcinoma cells. SW480 DNA re-replication, Hoechst DNA content imaging, 48 h. Potency, µM (series often up to 46.1 µM), usual class: activators. 1.8% of 340,000 active. AID 624297, 2012; further: nearly all actives have a fitted effect of over 55% in size
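Treated cells incubate 48 hr (37 C, 5% CO2), are stained 40 min with Hoechst, and nuclear fluorescence is enumerated; a rise in nuclei with high DNA signal marks re-replication.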
KB-V1 cytotox: qHTS assay for MDR1-selective chemotherapeutics: Primary screen using the drug-selected MDR subline cells KB-V1; KB-V1 MDR cells viability, CellTiter-Glo, 72 h; Potency, µM (doses to about 46.1 µM), usual class: cytotoxic; 3.4% of 400,000 active; AID 1347076, 2019; further: nearly all actives have a fitted effect of over 60% in size
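Compound-treated KB-V1 multidrug-resistant cells, 72 h, 37 degrees C; viability by CellTiter-Glo. Fitted qHTS curves give the values.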
Numbers stand for hits. The call rests on the fitted dose curve; in most records, active means well fitted curve in the direction sought with a large enough effect; inconclusive means small, poorly fitted or top-dose-only effect, or another doubt; inactive means no such curve, though single readings can be large; an effect the other way counts as inactive or inconclusive.

Results for Cc1cc2c(cc1S(=O)(=O)N1CCN(c3cccc(C(F)(F)F)c3)CC1)OCC(=O)N2 ?
HT1080 IDH1KD tx: inactive; MCF10A rerep: 23µM; HT1080NT lethal: inactive; KB-3-1 tox: inactive; SW480 rerep: inconclusive; KB-V1 cytotox: inactive

How did O=C(NCCN1C(=O)S/C(=C\c2ccc(Cl)cc2)C1=O)C1=COCCO1 do in these assays?
HT1080 IDH1KD tx: inactive; MCF10A rerep: inactive; HT1080NT lethal: inactive; SW480 rerep: inactive

How did CN(CC(=O)Nc1cccc(F)c1)C(=O)c1cn(-c2ccccc2)nc1-c1cccs1 do in these assays?
HT1080 IDH1KD tx: inactive; MCF10A rerep: inconclusive; HT1080NT lethal: inactive; KB-3-1 tox: inconclusive; SW480 rerep: inactive; KB-V1 cytotox: inconclusive

Results for COc1cccc(C2=NOC(C(=O)NCc3cccs3)C2)c1 (stereo not given) ?
HT1080 IDH1KD tx: 21µM; MCF10A rerep: 5.2µM; HT1080NT lethal: inconclusive; KB-3-1 tox: inconclusive; SW480 rerep: inactive; KB-V1 cytotox: inconclusive

What do the screens show for `CCN1c2ccccc2NC2C1C(C(C)=O)C(=O)N2c1ccc(Cl)cc1` (stereo not given)?
HT1080 IDH1KD tx: 15.8µM; MCF10A rerep: 2.91µM; HT1080NT lethal: inconclusive; KB-3-1 tox: inactive; SW480 rerep: 4.61µM; KB-V1 cytotox: inactive

How did CC1CCCCN1C(=O)CSc1nnc(-c2ccccc2O)o1 (stereo not given) do in these assays?
HT1080 IDH1KD tx: inactive; MCF10A rerep: inactive; HT1080NT lethal: inactive; KB-3-1 tox: 13µM; SW480 rerep: inconclusive; KB-V1 cytotox: inconclusive

Results for CC(=O)NC(Cc1ccc(O)cc1)C(=O)NCC(N)C(=O)c1ccccc1 (stereo not given) ?
HT1080 IDH1KD tx: inactive; HT1080NT lethal: inactive

How did COc1ccc(-c2nnc3c4ccccc4c(C)nn23)cc1S(=O)(=O)N1CCN(CCO)CC1 do in these assays?
HT1080 IDH1KD tx: 8.9µM; MCF10A rerep: inactive; HT1080NT lethal: inconclusive; KB-3-1 tox: inconclusive; SW480 rerep: inactive; KB-V1 cytotox: inconclusive

What do the screens show for `S=C(Nc1cccnc1)Nc1cccc2cnccc12`?
HT1080 IDH1KD tx: inactive; MCF10A rerep: inactive; HT1080NT lethal: inactive; KB-3-1 tox: inconclusive; SW480 rerep: inactive; KB-V1 cytotox: inactive

How did NC(=S)n1[nH]c(-c2ccc([N+](=O)[O-])cc2)c(N=Nc2ccc(O)cc2)c1=O do in these assays?
HT1080 IDH1KD tx: inactive; MCF10A rerep: inactive; HT1080NT lethal: inactive; KB-3-1 tox: inactive; SW480 rerep: inactive; KB-V1 cytotox: inactive

Results for O=C(CNC(=O)OCc1ccccc1)NC1CCCCCCC1 ?
HT1080 IDH1KD tx: inactive; MCF10A rerep: inactive; HT1080NT lethal: inactive; KB-3-1 tox: inactive; SW480 rerep: inactive; KB-V1 cytotox: 18.4µM

Results for O=C1CCC(CCC(=O)N2CCCC(C(=O)c3ccc4c5c(cccc35)CC4)C2)=NN1 (stereo not given) ?
HT1080 IDH1KD tx: inactive; MCF10A rerep: inactive; HT1080NT lethal: inactive; KB-3-1 tox: inactive; SW480 rerep: inactive; KB-V1 cytotox: inactive

What do the screens show for `Cc1cc(C)nc(NC(=O)c2ccc(Br)cc2)n1`?
HT1080 IDH1KD tx: inactive; MCF10A rerep: inactive; HT1080NT lethal: inactive; KB-3-1 tox: inactive; SW480 rerep: inactive; KB-V1 cytotox: inactive

What do the screens show for `CCN(CC)c1ccc(C=Nc2ccccc2C)c(O)c1`?
HT1080 IDH1KD tx: inactive; MCF10A rerep: inactive; HT1080NT lethal: inactive; KB-3-1 tox: inactive; SW480 rerep: inconclusive; KB-V1 cytotox: inconclusive

How did C=CCn1c(=S)[nH]c2nc3c(cc2c1=O)CCCC3 do in these assays?
HT1080 IDH1KD tx: 8.9µM; MCF10A rerep: inconclusive; HT1080NT lethal: 8.9µM; KB-3-1 tox: inconclusive; SW480 rerep: inactive; KB-V1 cytotox: inactive

How did COc1cc(CNCCO)cc(Cl)c1OCc1ccc(Cl)cc1Cl do in these assays?
HT1080 IDH1KD tx: 16µM; MCF10A rerep: inconclusive; HT1080NT lethal: 21µM; KB-3-1 tox: inactive; SW480 rerep: inconclusive; KB-V1 cytotox: inactive

Results for Cc1ccc(S(=O)(=O)c2cc3c(=O)n4ccccc4nc3n(CCCN3CCOCC3)c2=N)cc1C ?
HT1080 IDH1KD tx: inactive; MCF10A rerep: 23.1µM; HT1080NT lethal: inactive; KB-3-1 tox: inactive; SW480 rerep: 23.1µM; KB-V1 cytotox: inactive

What do the screens show for `Cc1ccc(C)c(N2CCN(C(=O)Cn3cnc4sc(C)c(S(=O)(=O)N5CCN(c6ncccn6)CC5)c4c3=O)CC2)c1`?
KB-3-1 tox: inactive; KB-V1 cytotox: inconclusive

How did CC1(C)CCc2cc(O)ccc2O1 do in these assays?
HT1080 IDH1KD tx: inactive; HT1080NT lethal: inactive

Results for CC(=O)NC(c1ccc(F)c(F)c1)c1nc(-c2cnn(C)c2)cs1 (stereo not given) ?
HT1080 IDH1KD tx: inactive; HT1080NT lethal: inactive; KB-3-1 tox: inactive; KB-V1 cytotox: inactive

How did CCOc1cccc(-c2nnc3sc(COc4ccc(Cl)cc4)nn23)c1 do in these assays?
HT1080 IDH1KD tx: inactive; MCF10A rerep: inconclusive; HT1080NT lethal: inactive; KB-3-1 tox: 21µM; SW480 rerep: inactive; KB-V1 cytotox: inconclusive

What do the screens show for `Cc1ccc(NC(=S)N=Nc2c(O)n(C)c3ccc(S(=O)(=O)N4CCOCC4)cc23)cc1`?
HT1080 IDH1KD tx: inconclusive; MCF10A rerep: inconclusive; HT1080NT lethal: inactive; KB-3-1 tox: inconclusive; SW480 rerep: inactive; KB-V1 cytotox: inactive

What do the screens show for `Cc1ccc(N2CCN(C(=O)c3cc(S(=O)(=O)N4CCCCC4)c[nH]3)CC2)c(C)c1`?
KB-3-1 tox: inactive; KB-V1 cytotox: inactive

What do the screens show for `O=C(Cn1ncc2c([nH]c3ccccc32)c1=O)Nc1cc(F)ccc1F`?
KB-3-1 tox: inactive; KB-V1 cytotox: inactive

What do the screens show for `O=C(c1cc(COc2ccc3ncccc3c2)on1)N1CCCC1`?
HT1080 IDH1KD tx: 14.6µM; MCF10A rerep: inactive; HT1080NT lethal: 20.6µM; KB-3-1 tox: inconclusive; SW480 rerep: inactive; KB-V1 cytotox: inconclusive

How did CCOC(=O)C(=Cc1ccc(Br)cc1)C(=O)OCC do in these assays?
HT1080 IDH1KD tx: 6.5µM; MCF10A rerep: 1.6µM; HT1080NT lethal: 21µM; KB-3-1 tox: inconclusive; SW480 rerep: 7.3µM; KB-V1 cytotox: 16µM
